# uPA surface inh – blocks generation of uPA at the cell surface; cell surface uPA generation assay, qHTS; Potency, µM (titrated, usually from 38.3 µM), for inactives: at the highest dose activity change, negative = inhibition, actives largely listed as inhibitors; actives 0.31% (n = 330,000); AID 540303; active = well fitted inhibition curve with a large enough effect; inconclusive = small, poorly fitted or top-dose-only effect; inactive = no such curve, though single readings can be large or run the other way; tested in mouse RAW 264.7 cells; also: potency is read from the fitted curve at half-maximal effect; nearly all actives have a fitted effect of over 55% in size
# DT40 TDP1 CPT – growth inhibition of DT40 Tdp1-/-;hTDP1 cells with camptothecin (screen for TDP1 inhibitors) | chicken DT40 Tdp1-/-;hTDP1 cells + 20 nM CPT, ATP luminescence, 48 h | Potency, µM (top dose mostly 46.2 µM), for inactives: at the top dose activity change, negative = growth inhibition, usual class: inhibitors | actives 12% (n = 420,000) | AID 686979; also: potency is read from the fitted curve at half-maximal effect; nearly all actives have a fitted effect of over 55% in size
#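 Chicken DT40 Tdp1-/- cells complemented with human TDP1, 400 cells/well, exposed to compounds plus 20 nM camptothecin for at least 48 h at 37 C; viability read as ATP content by CellTiter-Glo luminescence.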
# HT1080NT lethal – kills 2HG-producing HT-1080-NT fibrosarcoma cells; HT-1080-NT fibrosarcoma viability, CellTiter-Glo ATP luminescence, 48 h; Potency, µM (highest dose often 46.1 µM), for inactives: at the highest dose activity, negative = less viability, most hits filed as cytotoxic; actives 1.6% (n = 360,000); AID 686970;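 also: NT is the 2HG producing partner of a matched IDH1 knockdown line; potency is read from the fitted curve at half-maximal effect; 0% = DMSO-treated cells and -100% = media-only wells without cells; nearly all actives have a fitted effect of over 55% in size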
#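 HT-1080-NT fibrosarcoma cells (2HG-overproducing), 750 cells/well in RPMI with 5% FBS, dosed after 2 h and incubated 48 h at 37C. CellTiter-Glo luminescence normalized to DMSO and no-cell wells; concentration-response curves fitted and classed.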
# IL1B secr inh – inhibitors of inflammasome signaling (IL-1 beta secretion); THP-1 LPS/ATP IL-1B secretion, AlphaLISA, 16 h; stronger effect = lower value; activity change, % at 57.5 µM; actives 4.7% (n = 360,000); AID 743279; in the data active = activity change below about -50%; inconclusive = mostly about -30% to -49%
#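 THP-1 cells pretreated 1 hr with compounds (up to 57.5 uM final), then stimulated with LPS (250 ng/mL final) plus ATP (1.25 mM final); secreted IL-1B measured by AlphaLISA after 16 hr, decreased signal indicating inhibition.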
# DT40 TDP1 no CPT – qHTS for Inhibitors of human tyrosyl-DNA phosphodiesterase 1 (TDP1): qHTS in cells in absence of CPT | DT40 Tdp1-/- hTDP1 cells, no CPT, ATP luminescence, 48 h | Potency, µM (doses to about 46.2 µM), inactives show at the highest dose activity change, negative = growth inhibition, actives largely listed as inhibitors | actives 15% (n = 420,000); also: potency is read from the fitted curve at half-maximal effect; nearly all actives have a fitted effect of over 55% in size
#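 Chicken DT40 Tdp1-/- cells stably complemented with human TDP1 were seeded at 400 cells/well with DMSO in place of 20 nM camptothecin. After compound pinning, cells grew at least 48 hr at 37 °C; viability read by CellTiter-Glo luminescence.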
# HT1080 IDH1KD tx – HT-1080 IDH1 knockdown cell toxicity (counter line); HT-1080 IDH1 knockdown viability, ATP luminescence, 48 h; Potency, µM (highest dose often 46.1 µM), for inactives: at the highest dose activity, negative = toxicity, hits mostly cytotoxic; actives 2% (n = 360,000); AID 686971;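 also: potency is read from the fitted curve at half-maximal effect; 0% = DMSO wells and -100% = cell-free medium wells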
#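 Luminescent ATP read-out (CellTiter-Glo, 10 min at room temperature) after 48 h compound exposure at 37 °C gave viability of IDH1-knockdown HT-1080 cells. Activity was normalised to DMSO and cell-free wells, then fitted as concentration-response curves.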
# Starred values were filed as active, the others as inactive; ? = inconclusive; . = no result given; [ ] = remark or other dose. In the library only some 19% were active in any assay of this set; here they are far more common. Unless noted, calls follow the shape of the dose curve; as a rule, active = well fitted curve in the direction sought with a large enough effect; inconclusive = small, poorly fitted or top-dose-only effect, or another doubt; inactive = no such curve, though single readings can be large; an effect the other way counts as inactive or inconclusive. Unless noted, % is scaled to controls: 0 for no effect and ±100 for the full control effect.
SMILES,uPA surface inh,DT40 TDP1 CPT,HT1080NT lethal,IL1B secr inh,DT40 TDP1 no CPT,HT1080 IDH1KD tx
Cc1cc(C)c(C(=O)N(C)CC2CCCN(CCc3ccccc3F)C2)o1 (configuration not stated),6.3%,-5.8%,1.6%,-14.2,-28.1%,-1.3%
COc1ccc(C(=O)c2oc3ccccc3c2NC(=O)COc2cccc(C)c2C)cc1,.,5.9%,.,.,-2.4%,.
COc1ccccc1-c1cnc(C(O)c2ccc(SC)cc2)[nH]1 (configuration not stated),.,29.1µM*,16.4%,32.5,?,14.3%
CCOc1ccc(CNC(=O)c2ccc(Sc3ccc(Cl)cc3)c(NC(C)=O)c2)cc1OC,-3.1%,?,-14.2%,?,20.6µM*,-14.0%
Cc1ccccc1C(=O)OCn1nnc2ccccc2c1=O,6.7%,-24.0%,12.7%,19.6,-29.6%,2.9%
Cc1cc(N/N=C/c2ccccc2F)nc(NCc2ccccc2)n1,-8.5%,?,-6.9%,-4.0,11.6µM*,-4.0%
Cc1ccc(-c2nn(C)c(=O)c3ccccc23)cc1S(=O)(=O)N1CCCC1,?,14.6µM*,-2.4%,20.9,?,-9.7%
O=C(NCC(c1cccs1)N1CCOCC1)c1ccc(OCc2ccccc2)cc1 (configuration not stated),5.3%,14.6µM*,-4.6%,-29.4,20.6µM*,0.0%
O=C(C[C@H]1CC[C@H]2[C@@H](COC[C@H](O)CN2Cc2ccccc2)O1)NCCCN1CCOCC1,.,13.1%,14.5%,-1.0,6.7%,22.2%
CC(=O)Nc1nonc1-c1nnc(SCC(=O)Nc2ccccc2)n1-c1ccccc1,.,-1.7%,.,.,-26.5%,.
COc1ccc2nc(C)cc(N3CCOCC3)c2c1,.,-26.3%,0.1%[9.24 µM],12.6,-24.5%,6.8%
O=C1OCC/C1=C\c1ccccc1,-0.2%,-2.6%,16.3%,-11.3,3.7%,21.8%
O=C(Cc1csc(-c2ccccc2)n1)NCc1ccc(F)cc1,5.3%,4.3%,-16.3%,2.0,-13.3%,-18.7%
CN1CCN(c2ccc(NC(=O)c3ccc4c(c3)OCO4)cc2)CC1,-2.9%,-8.3%,-2.1%,-26.8,3.2%,0.3%
COc1ccc(C(=O)NCc2nnc(SCC(=O)N3CCc4ccccc43)n2Cc2ccccc2)cc1,-1.0%,?,19.8%,6.6,?,12.7%
CCCOc1ccc([N+](=O)[O-])c(N)c1,1.2%,11.7%,5.4%,12.4,-3.0%,0.3%
Cc1ccc(/C=C2\SC(=S)N(CCCC(=O)N3CCOCC3)C2=O)cc1,-11.1%,?,-0.6%,-66.4*,?,2.6%
O=C(O)c1ccccc1SC1CC(=O)N(c2cccc3ccccc23)C1=O (configuration not stated),-5.4%,1.84µM*,-22.3%,-5.6,2.59µM*,-6.1%
Cc1cc2c(cc1C)N(C(=O)CSc1nncn1C)C(C)(C)c1ssc(=S)c1-2,-3.7%,29.1µM*,?,?,?,-12.8%[9.24 µM]
COc1ccc2[nH]c3c(NCCCOC(C)C)ncnc3c2c1,-3.0%,?,?,-66.5*,?,?
Cc1ccc(C(=O)C[n+]2cccc3ccccc32)cc1,-6.4%,?,-14.6%,-10.8,18.4µM*,-7.2%
Cc1cccc(NC(=O)CCS(=O)(=O)c2ccc3c(c2)n(C)c(=O)c(=O)n3C)c1C,.,1.1%,.,.,2.2%,.
Cc1nn(Cc2cccc(C(=O)N3N=C(C(F)F)CC3(O)C(F)F)c2)c(C)c1[N+](=O)[O-] (configuration not stated),.,?,-19.2%,35.1,?,?
CN(Cc1ccc2c(c1)CN(C(=O)c1cccc(N(C)C)c1)CCO2)Cc1cc(C2CC2)n[nH]1,.,0.8%[9.04 µM],.,.,23.1µM*,.
O=C(O)c1ccc(NS(=O)(=O)c2cc(C(=O)O)ccc2Br)cc1,4.5%,3.3%,9.1%,-3.1,-17.7%,5.6%
SMILES,uPA surface inh,DT40 TDP1 CPT,HT1080NT lethal,IL1B secr inh,DT40 TDP1 no CPT,HT1080 IDH1KD tx
Oc1cc(CNCc2ccccc2)c(O)cc1CNCc1ccccc1,-0.7%,?,-4.8%,-11.6,13µM*,-26.5%
CCOc1ccccc1OCCCC(=O)Nc1ccc(Cl)c(S(=O)(=O)N2CCOCC2)c1,-13.5%,?,-12.2%,13.5,?,-23.7%
CCOc1ccc(-n2cc(C(=O)Nc3ccc(Cl)cn3)c3cc(OC)c(OC)cc3c2=O)cc1,2.9%,2.91µM*,-7.0%,-5.3,-27.4%,0.8%
COc1ccc2c(c1OC)C(Cc1ccccc1)N1CCc3cc4c(cc3C1C2)OCO4 (configuration not stated),.,5.96µM*,.,.,11.9µM*,.
COc1ccc(N2C(=O)CC(Sc3n[nH]c(-c4ccccc4)n3)C2=O)cc1 (configuration not stated),3.4%,0.461µM*,6.5%,1.6,1.16µM*,10.0%
Cc1ccc(OCc2ccc(C#N)cc2)c(C(=O)c2cc(C#N)c(=O)n(C3CC3)c2)c1,0.6%,-13.0%,-2.6%,8.9,-14.4%,5.2%
Cc1ccc(-n2c(-c3ccccc3)c[n+]3c2CCc2ccccc2-3)c(C)c1,-14.7%,0.206µM*,23.1µM*,-99.5*,0.0366µM*,?
Cc1nc2cnc(N(C)C)nc2n(C)c1=O,.,10.0%,.,.,-4.8%,.
Nc1c(Cl)cc(C=O)cc1Cl,.,15.0%,.,.,6.0%,.
COc1ccc(CN(C)C(=O)CCl)cc1,?,2.31µM*,?,-98.2*,2.59µM*,?
CCOc1ccc(NC(=O)CN(C)C(=O)c2cc(-c3cccs3)nn2-c2ccccc2)cc1OCC,-16.9%,?,5.1%,-0.4,?,8.7%
CCOC1=C2CN(S(=O)(=O)c3ccc(C)cc3)[C@H](c3ccccc3)C[C@@H]2N(S(=O)(=O)c2ccc(Br)cc2)[C@H](c2ccccc2)C1,.,?,20.6%,-14.0,11.6µM*,0.7%
C=C(C)CSc1nc2c(c(=O)[nH]c(=O)n2C)n1Cc1ccccc1,?,?,-2.9%,2.4,?,-10.6%
CCOc1ccc(C(=O)NCCn2cc(SCC(=O)Nc3ccccc3)c3ccccc32)cc1,.,?,.,.,23.1µM*,.
COc1ccc(C(C(=O)NCc2ccccc2)N(C(=O)Cn2nnc3ccccc32)c2cccc(OC)c2)cc1 (configuration not stated),.,?,.,.,-15.6%,.
Cc1nc2ccc(NC(=O)c3ccc(Cl)c(S(=O)(=O)N(C)c4ccccc4)c3)cc2s1,-13.3%,13µM*,?,-16.8,3.26µM*,?
Cc1ccc2[nH]c(=O)c(CN(Cc3ccccc3)Cc3nnnn3Cc3ccccc3)cc2c1,.,?,.,.,12.6µM*,.
c1ccc(-c2ccccc2OCCOCCN2CCCCC2)cc1,-4.0%,23.1µM*,-2.1%,?,?,1.3%
